{"source": "PubChem BioAssay"}
{"assay": "modulators of CIT2-GFP expression in yeast, confirmation, S. cerevisiae, GFP fusion, cherry picks, mother/daughter gates (AID 2274)", "conditions": "S. cerevisiae CIT2-GFP strain, flow cytometry, 3 h; measured here: mother cell gate; at 10 µM; stronger effect = higher value", "units": {"GFP response, % of DMSO": "%"}}
{"smiles": "O=C(/C=C/c1ccc(F)cc1)NC(=S)NNC(=O)c1cnccn1", "GFP response, % of DMSO": 113}
{"smiles": "Cc1ccc(/C=C/C(=O)c2ccc(C)cc2)cc1", "GFP response, % of DMSO": 103}
{"smiles": "Cc1nn(Cc2ccc([N+](=O)[O-])cc2)c(=O)n1-c1cccc(Cl)c1", "GFP response, % of DMSO": 99.7}
{"smiles": "Cn1c(=O)[nH]c(=O)c2c1nc(N1CCCCC1)n2CCOc1ccccc1", "GFP response, % of DMSO": 103}
{"smiles": "COC(=O)NC1CCC(CC2CCC(NC(=O)OC)CC2)CC1", "note": "(stereo not given)", "GFP response, % of DMSO": 103}
{"smiles": "COCCNC(=O)c1ccc(Cl)c(Cl)c1", "GFP response, % of DMSO": 93.8}
{"smiles": "COc1cc(-c2nc3ccccn3c2NCC2CCCO2)ccc1O", "note": "(stereo not given)", "GFP response, % of DMSO": 104}
{"smiles": "CC(=O)Nc1ccc(NC(=O)c2nc(S(=O)(=O)Cc3cccc(C)c3)ncc2Cl)cc1", "GFP response, % of DMSO": 105}
{"smiles": "O=C(COc1ccccc1[N+](=O)[O-])Nc1ccc(NC(=O)c2cc3ccccc3o2)cc1", "GFP response, % of DMSO": 91.8}
{"smiles": "CCOC(=O)/C(=N\\NC(=O)c1ccccc1)c1ccccc1", "GFP response, % of DMSO": 99.1}
{"smiles": "COC(=O)c1ccc(N2C(=O)CC(Sc3n[nH]c(C)n3)C2=O)cc1", "note": "(stereo not given)", "GFP response, % of DMSO": 103}
{"smiles": "CC(C)C(=O)NC(c1cccs1)c1cc([N+](=O)[O-])c2cccnc2c1O", "note": "(stereo not given)", "GFP response, % of DMSO": 99.3}
{"smiles": "Cc1ccc(/C=N/Nc2ncc(Cl)cc2Cl)s1", "GFP response, % of DMSO": 98.5}
{"smiles": "CCOC(=O)Cc1csc(NC(=O)c2sc3nc4c(C)cc(C)cc4cc3c2N)n1", "GFP response, % of DMSO": 118}
{"smiles": "Cn1cc([N+](=O)[O-])c(C(=O)Nc2nc(-c3ccc(Cl)cc3)cs2)n1", "GFP response, % of DMSO": 99.3}
{"smiles": "CCCCOC(=O)C1CCC[C@@H](C)N1", "note": "(stereo not given in full)", "GFP response, % of DMSO": 100}
{"smiles": "CCN=C(NCC)SC1CC(=O)N(c2cccc(OCC)c2)C1=O", "note": "(stereo not given)", "GFP response, % of DMSO": 102}
{"smiles": "COc1ccc(NC2=C(Cl)C(=O)N(CCc3ccccc3)C2=O)c(OC)c1", "GFP response, % of DMSO": 97.7}
{"smiles": "COc1ccccc1-c1noc(CCC(=O)Nc2cccc(C(F)(F)F)c2)n1", "GFP response, % of DMSO": 94.4}
{"smiles": "COc1ccc(-c2csc(N(CC(C)C)C(=O)c3ccco3)n2)cc1", "GFP response, % of DMSO": 97.1}
{"smiles": "CC(=O)Nc1ccc(-c2csc(NC(=O)c3ccc(C)o3)n2)cc1", "GFP response, % of DMSO": 104}
{"smiles": "CNc1cc(CSC)nc(SCc2ccc(Cl)cc2Cl)n1", "GFP response, % of DMSO": 89}
{"smiles": "O=C1C(CSCc2ccccc2)NC(=S)N1c1ccccc1", "note": "(stereo not given)", "GFP response, % of DMSO": 94.7}
{"smiles": "COCCn1c(=N)c(C(=O)NCc2ccco2)cc2c(=O)n3ccccc3nc21", "GFP response, % of DMSO": 97.1}
{"smiles": "Cc1ccc(-c2csc(NC(=O)c3ccno3)n2)cc1", "GFP response, % of DMSO": 99.3}
{"smiles": "Cc1cccc(CN2CCSc3sccc3C2=O)c1", "GFP response, % of DMSO": 109}
{"smiles": "COC(=O)c1ccc(/C=C/C(=O)c2ccc(OC)cc2)cc1", "GFP response, % of DMSO": 99.1}
{"smiles": "CCOC(=O)CCS(=O)(=O)c1nc(-c2ccccc2)cc(C(F)(F)F)n1", "GFP response, % of DMSO": 92.3}
{"smiles": "CCCN(Cc1nnc(-c2ccccc2Cl)o1)C(=O)c1cc([N+](=O)[O-])cc([N+](=O)[O-])c1", "GFP response, % of DMSO": 94.9}
{"smiles": "COc1ccc(-c2[nH]ncc2N=Nc2ccccc2)cc1", "GFP response, % of DMSO": 93.7}
{"smiles": "Cc1cccc(Cn2cc(/C=C/[N+](=O)[O-])c3ccccc32)c1", "GFP response, % of DMSO": 93.2}
{"smiles": "OC1(c2ccc(F)cc2)CSC(=Nc2cccnc2)N1Cc1ccco1", "note": "(stereo not given)", "GFP response, % of DMSO": 108}
{"smiles": "COc1cc(/C=C2\\N=C(C)OC2=O)cc(Cl)c1OC(C)=O", "GFP response, % of DMSO": 103}
{"smiles": "O=c1c2c(-c3ccc(Cl)cc3)csc2ncn1/N=C/c1cccc([N+](=O)[O-])c1O", "GFP response, % of DMSO": 98}
{"smiles": "O=[N+]([O-])c1cc(O)c2ncccc2c1", "GFP response, % of DMSO": 131}
{"smiles": "CCc1nnc(NC(=O)c2ccc(S(=O)(=O)N(CC(C)C)CC(C)C)cc2)o1", "GFP response, % of DMSO": 101}
{"smiles": "CCn1c(=O)c(C(=O)NCc2ccc(OC)cc2)c(O)c2ccccc21", "GFP response, % of DMSO": 100}
{"smiles": "CS(=O)(=O)N1N=C(c2ccco2)CC1c1ccc(Cl)cc1", "note": "(stereo not given)", "GFP response, % of DMSO": 100}
{"smiles": "CC1(C)CCN2CCC(C)(C)c3c(O)ccc1c32", "GFP response, % of DMSO": 119}
{"smiles": "O/C=c1\\ccc2cccc3nc(C(F)(F)F)nc1c23", "GFP response, % of DMSO": 181}
